Compound activity: PubChem BioAssay, several laboratories
A selection: hits, their analogues and other compounds. The true share with any hit is near 2.7%.
DNA FID counter – fluorescent intercalator displacement, NS3 helicase counter-screen. AID 1845. DNA fluorescent intercalator displacement, fluorescence. inhibition, % at 7.9 µM. 290,000 tested, 0.17% active; in the data active = inhibition above about 37%;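 note: 0% = vehicle and 100% = reference compound; higher means more ethidium bromide displaced from hairpin DNA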
PP1 inh – counter-screen for PP5 inhibitors: inhibitors of human PP1-alpha. inhibition, % at 6.7 µM. purified PP1alpha, OMFP fluorescence. 320,000 tested, 0.9% active;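 active = inhibition above the mean inhibition of all tested compounds plus 3 SD, computed separately for each screening campaign, cut at about 15% in these data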
PREPL inh – inhibits the human prolyl oligopeptidase-like enzyme; recombinant PREPL, fluorescence polarization activity-based probe; inhibition, % at 5.96 µM; 320,000 tested, 0.68% active; Q4J6C6; AID 2751; in the data active = inhibition above about 43%;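 note: 0% = enzyme with DMSO and 100% = wells lacking enzyme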
ANO1 block – inhibitors of mouse TMEM16A calcium-activated chloride channel; Q8BHY3; normalized B-score (activity score, 25-100; higher = stronger inhibition) at 10 µM; AID 588511; HEK293 TMEM16A/YFP iodide influx fluorescence, ionomycin; 310,000 tested, 1.2% active;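 active = ratio plate-corrected score three or more library SD toward inhibition, starting fluorescence score within five deviations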;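 note: score derived from kinetic fluorescence span divided by baseline fluorescence per well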
Target sequence (Q8BHY3 whole entry, looked up): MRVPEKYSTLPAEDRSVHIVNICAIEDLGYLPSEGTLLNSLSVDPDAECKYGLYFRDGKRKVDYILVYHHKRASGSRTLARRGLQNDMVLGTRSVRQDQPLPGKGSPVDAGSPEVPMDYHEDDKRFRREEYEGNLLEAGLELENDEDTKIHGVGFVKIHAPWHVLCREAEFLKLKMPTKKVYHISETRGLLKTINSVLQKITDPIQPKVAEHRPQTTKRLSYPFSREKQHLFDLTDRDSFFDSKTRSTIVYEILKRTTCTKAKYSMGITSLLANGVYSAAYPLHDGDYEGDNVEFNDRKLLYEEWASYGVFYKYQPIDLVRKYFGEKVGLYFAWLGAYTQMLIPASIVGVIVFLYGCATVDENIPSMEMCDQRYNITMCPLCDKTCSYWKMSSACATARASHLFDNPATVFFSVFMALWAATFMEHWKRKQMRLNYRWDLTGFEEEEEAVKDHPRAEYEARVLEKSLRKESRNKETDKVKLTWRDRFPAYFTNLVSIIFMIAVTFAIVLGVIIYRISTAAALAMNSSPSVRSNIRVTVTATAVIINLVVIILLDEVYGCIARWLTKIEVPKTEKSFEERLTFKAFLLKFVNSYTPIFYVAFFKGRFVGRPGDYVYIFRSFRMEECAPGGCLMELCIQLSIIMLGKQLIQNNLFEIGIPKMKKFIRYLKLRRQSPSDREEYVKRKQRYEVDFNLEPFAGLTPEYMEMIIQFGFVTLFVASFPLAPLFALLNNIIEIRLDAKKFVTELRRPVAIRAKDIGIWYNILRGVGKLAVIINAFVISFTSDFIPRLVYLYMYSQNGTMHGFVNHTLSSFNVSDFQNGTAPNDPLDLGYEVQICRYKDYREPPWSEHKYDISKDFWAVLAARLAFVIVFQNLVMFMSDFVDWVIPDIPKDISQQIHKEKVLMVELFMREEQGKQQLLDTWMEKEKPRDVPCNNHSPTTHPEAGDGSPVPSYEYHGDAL
ANO1 activ – activators or potentiators of mouse TMEM16A chloride channel; Q8BHY3; HEK293 TMEM16A/YFP-H148Q/I152L, iodide quench fluorescence; active compounds read low; B-score at 10 µM; 340,000 tested, 0.3% active;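 active = fluorescence-ratio B-score plate-corrected deviation score at least 3 library SD below zero, with starting fluorescence score within 5 deviations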;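 note: channel opened by trigger with iodide after compound preincubation; score built on the fluorescence ratio of max minus min over baseline; more negative score means more quench and so TMEM16A activation or potentiation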
PP5 primary – blocks human protein phosphatase 5 activity | AID 1987 | purified PP5c, OMFP substrate fluorescence | P53041 | inhibition, % at 6.7 µM | 320,000 tested, 0.18% active;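 active = inhibition above the campaign's mean inhibition across all tested compounds plus 3 SD, cut at about 9.5% in these data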;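 note: 0% = DMSO only and 100% = 100 µM cantharidin control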
PP1 confirm – human PP1 phosphatase inhibition, confirmation. inhibition, % at 6.7 µM. purified PP1alpha, OMFP substrate fluorescence. shares compounds with PP1 inh. 1,900 tested, 52% active;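 active = mean PP1 inhibition above a set limit taken from the earlier primary screen, cut at about 15% in these data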
PP5 counter – PP5 phosphatase inhibition, counter-screen for PP1 inhibitors | shares compounds with PP1 inh | purified PP5c, OMFP fluorescence | inhibition, % at 6.7 µM | 1,900 tested, 4% active;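 active = mean PP5 inhibition over triplicate wells above about 9.5% taken from the earlier PP1 screen, limit read from the data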
Starred values were filed as active, the others as inactive; i = inactive; nt = no result given.

SMILES	DNA FID counter	PP1 inh	PREPL inh	ANO1 block	ANO1 activ	PP5 primary	PP1 confirm	PP5 counter
Cc1ccc(NC(=O)NNC(=O)c2cc3ccccc3cc2O)c(C)c1	-19.3	2.9	11.3	i	i	2.5	nt	nt
Cc1c(C(=O)OCC(=O)Nc2ccccc2OC(F)F)cccc1[N+](=O)[O-]	-12.5	22.9*	18.5	i	i	2.0	0.0	-1.6
CC(C)OCCCNC(=O)c1cc(S(=O)(=O)N2CCc3ccccc32)cn1C	-43.3	-1.4	2.3	i	i	-2.4	nt	nt
N#Cc1cc(C(=O)Cc2ccccc2)c[nH]1	2.0	-3.0	4.0	i	i	2.5	nt	nt
CCCCCN(C(=O)COC(=O)c1ccc(C)cc1)c1c(N)n(CCCC)c(=O)[nH]c1=O	nt	-1.6	3.4	nt	i	-0.3	nt	nt
O=C(COc1coc(CN2CCCc3ccccc32)cc1=O)Nc1ccc([N+](=O)[O-])cc1	nt	20.9*	19.7	i	i	-2.5	4.3	-3.8
CN1c2ccccc2N(C)C1(C)c1ccccc1	0.2	-0.1	19.9	i	i	0.0	nt	nt
CC1=CC2=NC(=O)/C(=C\c3cc(C)n(-c4cccc(Cl)c4)c3C)C(=N)N2O1	-1.6	-0.3	-6.4	i	i	0.8	nt	nt
CCCCN(C)C(=O)c1nc2ccccn2c1CN1CCN(c2cnccn2)CC1	-21.1	19.2*	1.3	i	i	1.9	-0.7	-1.2
Cc1cc(N2C(=O)C(O)=C(C(=O)c3ccco3)C2c2ccc(Cl)cc2)no1 (stereo not drawn)	-49.7	19.7*	-0.3	i	i	0.6	17.4*	-0.5
Cc1cc(Cl)c(S(=O)(=O)N2CCN(c3ccc(F)cc3)CC2)cc1OCC(=O)NC1CCCCC1	-6.3	18.2*	-64.7	25*	i	6.5	2.4	-1.7
Cc1ccc(CN2C(=O)C3CCCN3c3ccc(C#N)cc32)cc1 (stereo not drawn)	-1.8	18.3*	-7.9	i	nt	3.9	13.2	-1.5
Cc1ccc(C(=O)Nc2ccc(N3CCN(C(=O)c4ccco4)CC3)cc2)cc1	-15.2	1.2	17.9	i	i	2.2	nt	nt
O=S(=O)(O)c1cccc2c(N=Nc3ccc(O)c4ncccc34)cccc12	15.2	46.8*	27.4	i	i	1.3	18.9*	-2.1
COc1ccc(/C=N/NC(=O)c2ccc(NC(C)=O)cc2)cc1COc1ccc(F)cc1F	-16.3	21.8*	-13.0	i	i	1.5	12.1	-2.0
O=C(CSc1nnc(SCc2ccccc2)s1)N/N=C/c1c(Cl)cccc1Cl	0.3	8.4	2.9	i	i	9.1	nt	nt
CCN(CC)S(=O)(=O)c1cc(-c2nnc(-c3ccc(Br)cc3)o2)ccc1Br	-4.6	0.4	14.3	i	i	0.9	nt	nt
CCOc1cc(/C=C2\SC(=Nc3ccc(CC)cc3)NC2=O)ccc1OCC(=O)O	-0.2	21.7*	18.9	i	i	-1.3	8.2	-0.9
Cc1cccc(N2CCN(C(=O)CNC(=O)Cc3ccccc3)CC2)c1C	nt	nt	15.4	nt	i	nt	nt	nt
Cc1nc2c(-c3ccccc3)c(C)nn2c(C)c1CCC(=O)NCc1ccco1	-19.2	2.8	11.2	i	i	2.0	nt	nt
COc1ccc(N2CCN(C(CNS(C)(=O)=O)c3ccco3)CC2)cc1 (stereo not drawn)	-7.1	-0.7	5.8	i	i	-0.1	nt	nt
COc1ccc2[nH]c3c(=O)n(CCCCC(=O)N4CCCC4)c(=S)[nH]c3c2c1	-2.8	36.2*	16.4	i	i	2.4	32.8*	0.7
CCN(Cc1ccccc1)C(=O)COc1cc(=O)n(CC)c2ccccc12	-30.5	1.1	-12.1	i	i	-0.3	nt	nt
CC(C)(C)C(=O)Nc1scc(-c2ccc(-c3ccccc3)cc2)c1C(=O)O	-5.7	17.6*	7.3	i	i	-5.5	8.4	1.1
Cc1ccccc1OCC(=O)Nc1c2c(nn1C(C)(C)C)CS(=O)(=O)C2	-21.8	0.5	13.0	i	i	2.2	nt	nt
